# Source: PubChem BioAssay
# The entries come from a sample that favours hits as a whole.
# FECH inh = inhibitors of human ferrochelatase; P22830; purified FECH, Ni-mesoporphyrin absorbance 550 nm; calls only at 10 µM (by protocol); 20,000 tested, 3.3% active; AID 1671448;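 active = enzyme reaction rate more than 3 SD below the solvent-only control wells on the same plate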;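 note: lower slope than DMSO wells means FECH inhibition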
# Target sequence (P22830 whole entry, looked up): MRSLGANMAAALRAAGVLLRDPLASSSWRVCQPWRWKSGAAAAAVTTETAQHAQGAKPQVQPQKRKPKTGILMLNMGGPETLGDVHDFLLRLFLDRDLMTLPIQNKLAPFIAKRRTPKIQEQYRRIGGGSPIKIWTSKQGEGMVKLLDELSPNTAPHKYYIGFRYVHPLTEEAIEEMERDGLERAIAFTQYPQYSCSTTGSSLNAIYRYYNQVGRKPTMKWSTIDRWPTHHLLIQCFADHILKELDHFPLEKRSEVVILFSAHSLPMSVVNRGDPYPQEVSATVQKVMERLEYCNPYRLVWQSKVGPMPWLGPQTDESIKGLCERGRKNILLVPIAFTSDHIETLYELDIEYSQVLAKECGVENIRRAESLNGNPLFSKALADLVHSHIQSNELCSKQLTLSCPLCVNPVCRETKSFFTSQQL
# Starred values were filed as active, the others as inactive; i = inactive; + = active, no number.
SMILES,FECH inh
CCCC(=O)Nc1nc2n(n1)C(c1ccccc1Cl)C=C(c1ccc(C)cc1)N2 (stereo unspecified),i
Cc1cccc(C(=O)Nc2nc3n(n2)C(c2ccccc2Cl)C=C(c2ccc(Cl)cc2)N3)c1 (stereo unspecified),i
COC(C)c1ccc(-c2cc(C(=O)O)cc(S(=O)(=O)N3CCOCC3)c2)cc1 (stereo unspecified),i
Cn1c(=O)c(C(=O)NC2CCCC2)nc2ccccc21,i
NS(=O)(=O)c1ccc(CCNC(=O)c2ccc3c(c2)NC(=O)c2ccccc2S3)cc1,i
C=CC[C@@H]1CC=C[C@@H](CC=C)N1C(=O)c1cnn2c1CCCC2,i
CCC(C(=O)N1CCOCC1)n1c(C(=O)OC)cc2ccsc21 (stereo unspecified),i
O=C(N[C@H]1COC[C@@H]1N1CCCC1)c1ccccc1N1CCOCC1,i
Cc1ccc(S(=O)(=O)N2CCC(n3c(C(F)(F)F)nc4cccnc43)CC2)cc1,i
CCN(C(=O)c1coc(COc2ccc(OC)cc2)n1)[C@H]1COC[C@@H]1O,i
CCOc1ccc(OCC)c(S(=O)(=O)N2CCN(c3nc(C)cc(Nc4ccc(OC)cc4)n3)CC2)c1,i
CC(=O)c1cc(CN2CCCCC2c2nc3ccc(F)cc3[nH]2)cs1 (stereo unspecified),i
COc1ccc(Nc2cc(C)nc(N3CCN(S(=O)(=O)c4cc(C)c(OC)cc4C)CC3)n2)cc1,i
Cc1ccc(CNC(=O)c2nc[nH]c2C(=O)NCc2ccccn2)o1,+
O=c1cc(CNCc2ccccc2)nc2nc(NCc3ccccc3)[nH]n12,+
CCOc1cccc(CN(CCO)C(=O)c2ccco2)c1,i
CCC(=O)Nc1nc2n(n1)C(c1c(F)cccc1Cl)C=C(c1ccc(C)cc1)N2 (stereo unspecified),i
Cc1c(Cl)cccc1NCc1nc2nc3c(c(=O)n2[nH]1)CCC3,+
Cc1ccc(-n2ncc3c(-n4nc(C)cc4NC(=O)c4cccc(C(F)(F)F)c4)ncnc32)c(C)c1,i
CN1C(=O)C(CCC(=O)N2CCCOCC2)(Cc2ccccc2)c2ccccc21 (stereo unspecified),i
Cc1ccc(-c2nc3cccnc3n2CCNS(=O)(=O)c2ccc(C)c(C)c2)cc1,+
Cc1ccc(S(=O)(=O)NCCn2c(C(F)(F)F)nc3cccnc32)cc1,i
CCOC(=O)c1cc2ccsc2n1CC(=O)Nc1cc(Cl)c(OC)cc1OC,i
O=c1cc(CNc2cccc(C(F)(F)F)c2)nc2nc(NCc3ccc(F)cc3)[nH]n12,i
Cc1ccc(C(=O)Nc2nc3n(n2)C(c2ccc(Cl)cc2)C=C(c2ccc(C)cc2)N3)cc1 (stereo unspecified),+
SMILES,FECH inh
CCN(CCN(C)C)c1ncc(NS(=O)(=O)c2cc(C)cc(C)c2)cc1C(=O)O,i
O=C(NCc1ccccc1)c1nc[nH]c1C(=O)N1CCC(Cc2ccccc2)CC1,i
CCS(=O)(=O)N1CCN(c2cc(-c3ccc(C)cc3)ncn2)CC1,i
Cc1ccccc1OCC(=O)Nc1ccccc1Sc1c(C)c(C)nc2nc(-c3ccccc3)nn12,i
Cc1cc(C)c(CN2CCN(Cc3ccccc3C)S2(=O)=O)c(C)c1,i
COc1ccc(Nc2cc(C)nc(N3CCN(S(C)(=O)=O)CC3)n2)cc1,i
CCOc1ccccc1NCc1nc2nc(C(C)C)cc(=O)n2[nH]1,i
COc1ccc(-c2cc(N3CCN(C(=O)Nc4cc(Cl)c(OC)cc4OC)CC3)ncn2)cc1,i
COc1ccc(CCNC(=O)CN2CCN(Cc3ccc(F)cc3Cl)S2(=O)=O)cc1OC,+
COc1ccc(OC)c(NC(=O)CN2C(=O)CN(C)C(=O)c3ccccc32)c1,i
COc1cccc(NCc2cc(=O)n3[nH]c(-c4ccccc4C)nc3n2)c1,+
COc1ccc(CNc2nc3nc(CNc4ccccc4OC)cc(=O)n3[nH]2)cc1,+
O=c1cc(CN2CCCCC2)nc2nc(NCc3ccc(F)cc3)[nH]n12,i
CCCc1c(C)nc2ncnn2c1Sc1ccc(NC(=O)CC)cc1,i
Cc1cc(C)c(S(=O)(=O)N2CCN(Cc3nc4cccnc4n3-c3ccccc3)CC2)cc1C,i
Cc1ccc(CS(=O)(=O)c2ncc(Cl)c(C(=O)Nc3ccc(S(N)(=O)=O)cc3)n2)cc1,i
Cc1ccc(Cl)cc1NC(=O)CN1CCCN(Cc2ccccc2Cl)S1(=O)=O,+
Cc1ccc(CN2CCCN(CC(=O)NCc3ccccc3Cl)S2(=O)=O)cc1,+
CCCc1cc(=O)n2[nH]c(CNc3cc(Cl)ccc3OC)nc2n1,i
CCOc1ccc(NC(=O)CN2CCCN(Cc3ccc(C)cc3)S2(=O)=O)cc1,+
COCCNC(=O)CN1c2ccc(Br)cc2-c2ccccc2S1(=O)=O,+
COc1cc(OC)c(NC(=O)CN2CCN(Cc3ccccc3F)S2(=O)=O)cc1Cl,i
COCc1nnc(NC(=O)CN2CCCC2c2cc(C(C)C)on2)s1 (stereo unspecified),i
COc1ccc(NC(=O)CN2CCCN(Cc3ccccc3)S2(=O)=O)cc1Cl,i
Cc1cccn2cc(Cn3ccnc3-c3ccc(CO)o3)nc12,i
SMILES,FECH inh
Cc1ccc(C(=O)Nc2nc3n(n2)C(c2ccc(Cl)cc2)C=C(c2ccccc2)N3)cc1 (stereo unspecified),i
COc1cccc(C(=O)Nc2cccc(OCc3cc(=O)n4ccc(C)cc4n3)c2)c1,i
Cc1ccc(C(C)NC(=O)CN2CCS(=O)(=O)CC2)cc1 (stereo unspecified),i
Cc1cc(N2CCCC2)nc(Nc2ccc(NC(=O)c3ccccc3I)cc2)n1,i
Cc1cc(Sc2ccccc2NC(=O)c2ccccc2Br)n2nc(-c3ccccc3)nc2n1,i
CCN1C(SCc2ccc(N3CCCC3=O)cc2)=NS(=O)(=O)c2ccccc21,+
Cn1c(=O)c(C(=O)Nc2ccc(Br)cn2)nc2ccccc21,i
COc1cccc(OCC(=O)Nc2cc(N3CCCS3(=O)=O)ccc2C)c1,i
CC(=O)N1CCc2c(nc(C)nc2N2CCC(C(C)N3CCCC3)CC2)C1 (stereo unspecified),i
CCO[C@H]1COC[C@@H]1NC(=O)c1cc2ccccc2oc1=O,i
COc1ccc(Nc2nc(NCCCOC(C)C)nc3c2cnn3-c2ccccc2)cc1,i
COc1ccc(-c2cc(N3CCN(S(=O)(=O)c4cc(Cl)ccc4OC)CC3)ncn2)cc1,i
O=C(CSCc1nc(-c2ccc(Cl)cc2)no1)NCc1ccco1,i
O=C(NCCc1cnc[nH]1)c1ccc(CN2C(=O)CCn3nccc32)cc1,i
CCCn1cnc2nc(CSc3ccccc3NC(=O)c3ccccc3)cc(=O)n21,i
O=C(Nc1nc2n(n1)C(c1ccc(F)cc1)C=C(c1ccccc1)N2)c1ccc(Cl)cc1 (stereo unspecified),i
